Screening results as filed in PubChem.
Compounds with a hit are over-represented: about 1.9% of the library has one in this group of screens.
PTHR1 agonist – agonists of human PTHR1 parathyroid hormone receptor | actives 0.075% (n = 410,000) | Q03431 | HEK293 GP2 PTHR1 cells, GloSensor cAMP luminescence, 1 h | Potency, µM (series often up to 115 µM), inactives show top-dose activation, usual class: activators; further: potency means the concentration at half of the fitted maximal effect; nearly all actives have a fitted effect of over 55% in size
Target sequence (Q03431 whole entry, looked up): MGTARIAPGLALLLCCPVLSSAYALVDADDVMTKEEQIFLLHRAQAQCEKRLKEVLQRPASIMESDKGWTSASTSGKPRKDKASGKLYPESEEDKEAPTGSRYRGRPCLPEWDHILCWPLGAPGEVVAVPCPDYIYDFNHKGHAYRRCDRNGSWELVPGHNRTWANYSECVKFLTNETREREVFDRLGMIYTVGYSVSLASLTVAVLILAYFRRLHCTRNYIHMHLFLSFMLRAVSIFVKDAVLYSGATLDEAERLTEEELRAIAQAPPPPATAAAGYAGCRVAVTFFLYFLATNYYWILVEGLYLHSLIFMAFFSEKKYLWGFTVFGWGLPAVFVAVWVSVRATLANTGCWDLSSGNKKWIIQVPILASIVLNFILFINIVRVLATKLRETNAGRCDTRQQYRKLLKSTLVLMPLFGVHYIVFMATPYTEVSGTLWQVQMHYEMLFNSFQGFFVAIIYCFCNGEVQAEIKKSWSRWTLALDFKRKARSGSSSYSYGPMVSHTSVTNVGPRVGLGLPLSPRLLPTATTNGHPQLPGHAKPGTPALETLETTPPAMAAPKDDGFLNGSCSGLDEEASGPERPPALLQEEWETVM
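HEK-293-derived GP2 cells expressing PTHR1 and a GloSensor cAMP reporter, 3,000/well, plated overnight, given luciferin plus IBMX (each 0.5 mM as added) for 1 h at 37 °C, then compound for 1 h at 37 °C. Luminescence was read after 15 min at room temperature.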
aSyn yeast inh – rescues yeast growth from alpha-synuclein toxicity. Yeast expressing alpha-synuclein, growth rescue, BacTiter-Glo, 24 h. Potency, µM (series often up to 46.1 µM), for inactives: at the highest dose growth rescue (activation), hits mostly activators. actives 0.14% (n = 370,000). AID 652106; further: potency means the concentration at half of the fitted maximal effect; % of control where 0% means no effect; nearly all actives have a fitted effect of over 65% in size
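Rescue of yeast growth: cells expressing toxic alpha-synuclein, induced in galactose at OD600 0.02, incubated with compound 24 h at 30 C. ATP luminescence quantified growth; inhibitors of toxicity appear as activators.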
FUS suppressor – rescues growth of FUS-expressing yeast. S. cerevisiae FUS-expressing, growth rescue, OD600, 24 h. Potency, µM (highest dose often 76.6 µM), actives largely listed as activators. actives 0.24% (n = 390,000). AID 1347120;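 further: potency means the concentration at half of the fitted maximal effect; plate controls were DMSO vehicle for no effect and reference control for full effect; nearly all actives have a fitted effect of over 55% in size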
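FUS-expressing yeast, raffinose-pregrown, induced in 2% galactose minimal medium at OD 0.005; compounds in a dilution series, 24hr at 30C. Growth restoration read as absorbance at 600 nm. CP55940 positive control, DMSO negative.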
TDP43 rescue – inhibitors of TDP-43 toxicity in yeast | actives 1.8% (n = 410,000) | TDP-43 expressing yeast growth rescue, BacTiter-Glo, 24 h | Potency, µM (top dose mostly 46.1 µM), for inactives: at the highest dose growth rescue (activation), most hits filed as activators | AID 652104; further: potency means the concentration at half of the fitted maximal effect; % of control where 0% means no effect; nearly all actives have a fitted effect of over 50% in size
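Luminescence from BacTiter-Glo reports growth of TDP-43-expressing yeast after 24 hr at 30 deg C with compound. Cells were raffinose-pregrown to mid-log, then seeded in galactose medium at OD600=0.02.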
Abeta rescue – compounds reversing amyloid beta toxicity in yeast. yeast expressing A-beta42, growth rescue, OD600, 48 h; response scale: 0% DMSO, 100% iron-clioquinol control. actives 0.063% (n = 410,000). AID 1347071. Potency, µM (highest dose often 46.1 µM), usual class: activators; further: potency means the concentration at half of the fitted maximal effect; nearly all actives have a fitted effect of over 55% in size
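Growth rescue measured by 600 nm absorbance after 48 h yeast culture at 30 C with compound. Values normalized between DMSO and an equimolar ferric chloride plus clioquinol control.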
LDHA block – blocks human lactate dehydrogenase A. P00338. purified LDHA, NADH/diaphorase-resazurin fluorescence; stronger effect = lower value. activity change, % (values are at about 110 or 230 µM). actives 0.15% (n = 480,000); in the data active means activity change below about -30%; inconclusive means mostly about -25% to -30%;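 further: plate controls were DMSO wells for no effect and wells without enzyme for full effect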
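Resorufin fluorescence (ex540/em590), read at 0 and 20 min after diaphorase/resazurin addition, reports the NADH left after a 5 min room-temperature reaction of 2 nM human LDH5 with 0.06 mM NADH and 0.2 mM pyruvate.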
Numbers without * were called inactive; i = inactive; u = inconclusive; x = not tested or not shown; ! = not confirmed by another sample; [ ] = remark or other dose. Unless noted, the call rests on the fitted dose curve; in most records, active means well fitted curve in the direction sought with a large enough effect; inconclusive means small, poorly fitted or top-dose-only effect, or another doubt; inactive means no such curve, though single readings can be large; an effect the other way counts as inactive or inconclusive.

SMILES | PTHR1 agonist | aSyn yeast inh | FUS suppressor | TDP43 rescue | Abeta rescue | LDHA block
O=C1c2ccccc2C(=O)N1Cc1ccccc1 | x | x | x | x | x | -9.3
O=C(COC(=O)/C=C/c1ccco1)NCCc1ccccc1 | i | 3.3% | i | 15.8µM* | i | -4.7
CCOc1cc2c(c3c1C(c1ccccc1)N(S(=O)(=O)c1ccc(C)cc1)C3)C(=O)C=CC2=O (stereo not given) | -30.0% | -2.9% | i | 12.6µM* | i | 7.6
Cc1cc(Cl)ccc1OCCCC(=O)N1CCN(S(=O)(=O)c2ccccc2)CC1 | i | 17.9% | i | 14.1µM* | i | 1.2
CNC(c1ccccc1)c1ccc(F)cc1 (stereo not given) | x | x | x | x | x | 0.3
CCOC(=O)c1ccc(N=C2C(=S)N(c3ccc(C(=O)OCC)cc3)C(=N)N2/N=C/c2ccccc2)cc1 | -3.8%[57.5 µM] | 0.5% | 28.2µM* | 0.0% | i | -3.9
COc1ccc(-c2csc(C)n2)cc1Br | -26.8% | 0.8% | i | 11.2µM* | i | -3.3
CC1=C(C#N)C(=O)NC(=O)/C1=C\c1ccc(-c2ccc(C)cc2[N+](=O)[O-])o1 | i | 4.8% | i | 31.6µM* | i | 26.0
CCC1c2ccsc2CCN1C(=O)COc1ccc2ccc(=O)oc2c1 (stereo not given) | x | x | x | x | x | -11.5
OC(c1cn2cc(-c3ccc(F)cc3)nc2s1)(C(F)(F)F)C(F)(F)F | x | x | x | x | x | -3.3
C#CCNC(=O)C1=C[C@@H](c2csc3ccccc23)C[C@@H](OCc2ccc(CO)cc2)O1 | -19.9% | 8.3% | i | 25.1µM* | i | 2.9
COc1ccccc1C(=O)N1CCN(C(=O)c2oc3c(C)c(C)ccc3c2C)CC1 | -30.0% | 1.1% | i | 31.6µM* | i | 0.4
O=C(OCC(=O)N1CCCC1=O)c1csc(NCc2ccccc2)n1 | x | x | x | x | x | 8.5
N#Cc1c(N)n[nH]c1CCCNC(=O)c1cn(-c2ccccc2)nc1-c1ccccc1 | x | x | x | x | x | 8.7
COC(=O)[C@]12C[C@H](CC(=O)NCc3ccc(OC)c(OC)c3)C(=O)N(CCc3ccc(OC)c(OC)c3)C1=C[C@H](C(C)C)O[C@@H]2C1CC1 | x | x | i | x | x | x
CCCCN(CCCC)C1=C(C(=O)c2ccccc2)N(CC)S(=O)(=O)c2ccccc21 | -11.8% | u | i | u | u | 3.1
O=c1c(Cl)c(Cl)cnn1Cc1ccc(F)cc1 | -7.7% | 0.7% | i | 20µM* | i | -3.3
Cc1ccc(O)c(-c2cc3ccccc3[nH]2)c1 | -11.2%[57.5 µM] | -4.9% | i | 3.16µM* | i | 10.3
Cc1c(C(=O)NCc2cccc([N+](=O)[O-])c2)sc(=O)n1Cc1cccc(F)c1 | i | 6.3% | i | 17.8µM* | i | -3.0
COc1ccc(/C=C2/CCc3ccccc3C2=O)cc1OC | -24.9% | 9.6% | i | u | i | 0.4
O=C(c1cc2ccccc2oc1=O)N1CCN(S(=O)(=O)c2ccc(F)cc2)CC1 | x | x | x | x | x | -9.1
Fc1ccc(N/N=C/c2ccc(N3CCOCC3)cc2)c(F)c1 | -24.4% | 12.8% | i | 17.8µM* | i | 3.2
CCCCCCCCN1C(=O)[C@@H](CC(=O)NCCCN2CCCC2=O)C[C@@]2(C(=O)OC)C1=C[C@H](C(C)C)O[C@@H]2C1CC1 | x | x | 17.8µM* | x | x | x
CSc1ccccc1NC(=O)COC(=O)/C=C/c1ccco1 | i | 1.1% | i | 5.01µM* | i | -3.7
COc1ccc(C(=O)NCCc2sc(-c3cccc(F)c3)nc2C)cc1 | -39.7% | x | u | 22.4µM* | i | 1.0
SMILES | PTHR1 agonist | aSyn yeast inh | FUS suppressor | TDP43 rescue | Abeta rescue | LDHA block
Cc1ccc(Cc2c(-c3cccc(Cl)c3)nc3ccc(Cl)cn23)cc1 | -23.9% | 24.0% | i | 15.8µM* | i | -8.2
CCSC(=O)N1c2ccc(OC)cc2C=CC1C#N (stereo not given) | -23.3% | 4.2% | x | 22.4µM* | i | -0.6
CN(Cc1nc(-c2ccc(Cl)cc2)no1)S(=O)(=O)c1ccccc1 | -30.6% | x | i | 35.5µM* | i | 0.9
CCOC(=O)c1cc(-c2ccccc2C)nn1CC1CC(c2ccc(OC)cc2)=NO1 (stereo not given) | i | 11.4% | i | 31.3% | i | 0.5
O=C(NCCSc1c[nH]c2ccccc12)c1ccccc1Cl | -55.5% | x | i | 35.5µM* | i | -2.1
CC(C)Oc1cccc(C(C)NC(=O)c2ccccc2Cl)c1 (stereo not given) | x | x | x | x | x | 2.6
Fc1ccc(C2=CC(c3ccc(F)cc3)n3c(nc4ccccc43)N2)cc1 (stereo not given) | -22.7% | x | i | 22.4µM* | i | 0.1
Oc1ccc(NCc2ccc(OCc3ccccc3Cl)cc2)cc1 | i | x | i | u | i | 16.8
O=C(NC1CCSc2ccccc21)c1ccc([N+](=O)[O-])cc1 (stereo not given) | -15.8% | 0.2% | i | u | u | 0.1
CN(C)c1nc(-c2ccccc2)ncc1S(=O)(=O)c1ccccc1 | -26.7% | 9.5% | i | 15.8µM* | i | -3.1
COc1ccccc1-c1cc(-c2ccc(O)cc2)nc(N)c1C#N | -30.4% | -9.3% | i | 31.6µM* | i | -0.8
CC(=O)Nc1ccc(C(=O)CCl)cc1 | -3.4% | -23.3% | i | 10µM* | i | -8.4
CCOC(=O)C1=C(C)N(C)C(=O)N(C)C1c1c(F)cccc1Cl (stereo not given) | x | x | x | x | x | -22.3
CCn1c(/C=C/c2ccc(O)cc2)nc2ccccc2c1=O | -38.3% | 1.8% | i | 17.8µM* | i | -13.2
O=c1[nH]c(=S)[nH]c2nc(-c3ccccc3)cnc12 | -7.0% | -0.5% | i | -4.9% | i | 2.8
CCCCNc1ncnc2c1cnn2-c1ccc(C)cc1C | i | -10.3% | i | 12.6µM* | i | 1.6
Cc1cccc(NC(=O)C2CCCN2/C=C/C(=O)C(F)(F)F)c1 (stereo not given) | x | x | x | x | x | 12.1
CCCNC(=O)c1cc2c3ccccc3n(C)c2s1 | -5.2%[57.5 µM] | -0.2% | i | 14.1µM* | i | 0.3
O=C(Nc1ccc(-c2ccccc2)cc1)c1cc(F)c(F)cc1Cl | x | x | x | x | x | 0.1
CC(=O)N1CCCc2cc(S(=O)(=O)N3CCCC(C(=O)N4CCN(c5cc(C)ccc5C)CC4)C3)ccc21 (stereo not given) | -95.8% | 7.1% | 12.6µM*! | -8.3% | i | -0.3
COc1cc(/C=C2\S/C(=N/S(=O)(=O)Cc3ccccc3)NC2=O)c([N+](=O)[O-])cc1OC | -9.6% | -0.6% | i | -1.1% | i | -1.1
CCc1ccc2nc(-c3ccc(C)o3)cc(C(=O)O)c2c1 | x | x | x | x | x | -22.9
